Holding throughout (experiment): DAPPL (digital affinity profiling via proximity ligation, sequencing); 10 mM Tris-HCl pH 7.5, 50 mM NaCl, 1 mM DTT, 4% glycerol, room temperature, 30 min; GST-TFs on glutathione beads, 16-mer random dsDNA library, 0.1% formaldehyde crosslink after washing; high values mean tight binding
Common to all, as to conditions: protein: recombinant; tags: N-terminal GST; dsDNA, one strand shown

One experiment concerns the target T1, ERF (Homo sapiens, UniProt P50548 1-548).
T1 sequence: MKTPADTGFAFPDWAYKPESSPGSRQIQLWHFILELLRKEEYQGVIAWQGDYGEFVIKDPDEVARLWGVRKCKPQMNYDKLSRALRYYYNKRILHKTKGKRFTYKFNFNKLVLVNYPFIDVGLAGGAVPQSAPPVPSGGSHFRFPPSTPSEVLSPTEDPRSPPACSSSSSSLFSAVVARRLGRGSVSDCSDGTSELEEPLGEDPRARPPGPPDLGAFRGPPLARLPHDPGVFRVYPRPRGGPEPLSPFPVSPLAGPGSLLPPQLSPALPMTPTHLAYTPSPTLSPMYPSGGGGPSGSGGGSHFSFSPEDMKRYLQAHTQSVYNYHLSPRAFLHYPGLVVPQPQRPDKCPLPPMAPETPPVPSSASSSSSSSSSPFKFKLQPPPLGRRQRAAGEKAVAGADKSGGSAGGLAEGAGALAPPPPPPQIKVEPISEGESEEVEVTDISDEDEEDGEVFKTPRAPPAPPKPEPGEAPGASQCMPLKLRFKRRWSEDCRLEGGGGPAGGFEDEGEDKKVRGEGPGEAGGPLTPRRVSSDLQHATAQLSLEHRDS
An outline of the steps:
(§1)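 A tag-only sample was pooled with DNA-barcoded human transcription factors that had been expressed in yeast as GST fusions and captured on glutathione beads. The pools were incubated for 30 min at room temperature with 200 nmole of a random double-stranded 16-mer DNA library in Tris/NaCl/DTT/glycerol buffer, then washed, crosslinked with 0.1% formaldehyde, proximity-ligated (BsaI/T4 ligase, 1 h, 37 °C), PCR-amplified and sequenced on an Illumina NextSeq500. Binding signal is each hexamer's read frequency for a factor divided by its frequency for the tag-only sample.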

The next experiment has as its target T2, ETV3L (Homo sapiens, UniProt Q6ZN32 1-361).
T2 sequence: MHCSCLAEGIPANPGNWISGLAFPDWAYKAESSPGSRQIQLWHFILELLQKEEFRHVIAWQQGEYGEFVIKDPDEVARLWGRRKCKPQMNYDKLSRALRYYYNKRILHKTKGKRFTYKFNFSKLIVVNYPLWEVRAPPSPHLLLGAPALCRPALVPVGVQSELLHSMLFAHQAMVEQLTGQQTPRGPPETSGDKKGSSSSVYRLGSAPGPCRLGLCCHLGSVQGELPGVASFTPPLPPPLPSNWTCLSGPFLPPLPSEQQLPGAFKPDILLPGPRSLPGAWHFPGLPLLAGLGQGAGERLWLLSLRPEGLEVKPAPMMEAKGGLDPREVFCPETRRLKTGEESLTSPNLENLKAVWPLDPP
In outline:
as §1

The target in a further experiment is T3, ETS2 (Homo sapiens, UniProt P15036 1-469).
T3 sequence: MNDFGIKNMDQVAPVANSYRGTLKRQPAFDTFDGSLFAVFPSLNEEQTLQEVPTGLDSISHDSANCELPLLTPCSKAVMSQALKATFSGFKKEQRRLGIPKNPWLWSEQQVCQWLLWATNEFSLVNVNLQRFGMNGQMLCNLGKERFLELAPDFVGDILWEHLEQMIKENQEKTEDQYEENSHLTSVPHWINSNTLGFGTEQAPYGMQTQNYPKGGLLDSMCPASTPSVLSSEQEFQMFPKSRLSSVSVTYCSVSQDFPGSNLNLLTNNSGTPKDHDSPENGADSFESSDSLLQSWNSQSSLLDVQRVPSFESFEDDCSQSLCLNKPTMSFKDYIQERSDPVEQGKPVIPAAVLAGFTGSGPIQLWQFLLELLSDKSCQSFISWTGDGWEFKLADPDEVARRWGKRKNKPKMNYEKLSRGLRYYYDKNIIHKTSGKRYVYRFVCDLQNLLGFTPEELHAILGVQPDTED
In outline: as §1

The next experiment addresses T4, SPDEF (Homo sapiens, UniProt O95238 1-335).
T4 sequence: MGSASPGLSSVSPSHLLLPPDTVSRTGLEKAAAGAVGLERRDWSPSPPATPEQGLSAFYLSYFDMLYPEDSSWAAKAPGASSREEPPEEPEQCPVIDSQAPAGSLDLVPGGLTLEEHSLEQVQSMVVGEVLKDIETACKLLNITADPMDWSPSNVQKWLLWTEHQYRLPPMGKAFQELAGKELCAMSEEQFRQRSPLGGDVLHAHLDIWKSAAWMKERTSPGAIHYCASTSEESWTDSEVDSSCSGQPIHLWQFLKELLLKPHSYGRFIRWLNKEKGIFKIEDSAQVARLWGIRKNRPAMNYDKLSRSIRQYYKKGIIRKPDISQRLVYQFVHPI
An outline of the steps: as §1

The next experiment deals with T5, ETV7 (Homo sapiens, UniProt Q9Y603 1-341).
T5 sequence: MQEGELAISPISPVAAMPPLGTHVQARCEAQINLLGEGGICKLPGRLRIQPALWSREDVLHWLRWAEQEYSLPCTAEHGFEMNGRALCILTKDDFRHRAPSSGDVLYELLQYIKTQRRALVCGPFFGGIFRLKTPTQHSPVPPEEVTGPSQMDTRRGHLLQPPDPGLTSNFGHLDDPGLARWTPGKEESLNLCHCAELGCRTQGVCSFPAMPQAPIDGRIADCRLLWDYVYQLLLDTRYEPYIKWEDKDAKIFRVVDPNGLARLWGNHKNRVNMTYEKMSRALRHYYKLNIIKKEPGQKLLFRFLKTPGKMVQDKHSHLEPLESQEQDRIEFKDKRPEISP
In outline: as §1

In another experiment the target is T6, ELF5 (Homo sapiens, UniProt Q9UKW6-2 1-255).
T6 sequence: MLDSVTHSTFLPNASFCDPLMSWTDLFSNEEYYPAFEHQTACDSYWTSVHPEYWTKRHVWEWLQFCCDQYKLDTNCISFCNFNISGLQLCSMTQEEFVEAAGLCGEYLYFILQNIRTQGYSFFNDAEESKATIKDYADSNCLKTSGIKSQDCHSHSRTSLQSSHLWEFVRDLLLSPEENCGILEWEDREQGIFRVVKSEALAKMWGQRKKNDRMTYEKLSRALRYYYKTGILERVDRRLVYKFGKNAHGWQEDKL
In outline: as §1

For a further experiment, the target named is T7, ETV3 (Homo sapiens, UniProt P41162-2 1-143).
T7 sequence: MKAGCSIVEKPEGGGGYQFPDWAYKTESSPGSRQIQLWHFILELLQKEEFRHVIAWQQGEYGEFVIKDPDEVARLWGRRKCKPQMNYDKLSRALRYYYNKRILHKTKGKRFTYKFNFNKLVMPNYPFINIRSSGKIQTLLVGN
An outline of the steps: as §1

In a further experiment the target is ETV6 (Homo sapiens, UniProt P41212 1-452). In outline:
as §1

ETV6, sequence (P41212 whole entry): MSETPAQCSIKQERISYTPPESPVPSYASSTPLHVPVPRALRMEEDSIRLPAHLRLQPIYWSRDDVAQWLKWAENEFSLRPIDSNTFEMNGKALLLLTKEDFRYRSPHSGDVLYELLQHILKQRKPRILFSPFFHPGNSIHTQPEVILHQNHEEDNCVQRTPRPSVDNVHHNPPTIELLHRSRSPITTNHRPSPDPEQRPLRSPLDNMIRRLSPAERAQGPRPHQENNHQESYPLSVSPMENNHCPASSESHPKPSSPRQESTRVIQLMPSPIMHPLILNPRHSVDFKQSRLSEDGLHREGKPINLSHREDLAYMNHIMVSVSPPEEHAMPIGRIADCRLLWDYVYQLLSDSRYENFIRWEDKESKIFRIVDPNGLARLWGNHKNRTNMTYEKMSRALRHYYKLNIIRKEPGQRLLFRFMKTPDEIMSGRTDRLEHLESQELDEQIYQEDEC

Regarding GTATGC, the binding signal with ERF was 1.05 fold enrichment (6-mer frequency, TF over GST control); with ETV3L it was 1.23 fold enrichment (6-mer frequency, TF over GST control); with ETS2, 1.24 fold enrichment (6-mer frequency, TF over GST control); in the experiment with SPDEF, 1.18 fold enrichment (6-mer frequency, TF over GST control); in the experiment with ETV7, 1.27 fold enrichment (6-mer frequency, TF over GST control); with ELF5, 1.11 fold enrichment (6-mer frequency, TF over GST control). The binding signal with ETV3 is 1.24 fold enrichment (6-mer frequency, TF over GST control); with ETV6, 1.09 fold enrichment (6-mer frequency, TF over GST control).
As for CTGTCC, the binding signal with ERF was 1.28 fold enrichment (6-mer frequency, TF over GST control); in the experiment with ETV3L, 1.13 fold enrichment (6-mer frequency, TF over GST control); in the experiment with ETS2 it was 1.33 fold enrichment (6-mer frequency, TF over GST control); with SPDEF it was 1.27 fold enrichment (6-mer frequency, TF over GST control); in the experiment with ETV7, 1.28 fold enrichment (6-mer frequency, TF over GST control); with ELF5, 1.3 fold enrichment (6-mer frequency, TF over GST control). Moreover, the binding signal in the experiment with ETV3 was 1.14 fold enrichment (6-mer frequency, TF over GST control); with ETV6, 1.26 fold enrichment (6-mer frequency, TF over GST control).
Take AATTCA: the binding signal was 1.22 fold enrichment (6-mer frequency, TF over GST control) in the experiment with ERF; 1.35 fold enrichment (6-mer frequency, TF over GST control) with ETV3L; 1.39 fold enrichment (6-mer frequency, TF over GST control) in the experiment with ETS2; 1.24 fold enrichment (6-mer frequency, TF over GST control) in the experiment with SPDEF; 1.28 fold enrichment (6-mer frequency, TF over GST control) with ETV7; 1.3 fold enrichment (6-mer frequency, TF over GST control) in the experiment with ELF5. The binding signal with ETV3 is 1.31 fold enrichment (6-mer frequency, TF over GST control); with ETV6, 1.23 fold enrichment (6-mer frequency, TF over GST control).
For GTTTGA, the binding signal in the experiment with ERF is 1.23 fold enrichment (6-mer frequency, TF over GST control); with ETV3L, 1.11 fold enrichment (6-mer frequency, TF over GST control); with ETS2 it was 1.26 fold enrichment (6-mer frequency, TF over GST control); with SPDEF, 1.11 fold enrichment (6-mer frequency, TF over GST control); in the experiment with ETV7, 1.24 fold enrichment (6-mer frequency, TF over GST control); with ELF5 it was 1.17 fold enrichment (6-mer frequency, TF over GST control). Besides, the binding signal with ETV3 is 1.24 fold enrichment (6-mer frequency, TF over GST control); in the experiment with ETV6 it was 1.28 fold enrichment (6-mer frequency, TF over GST control).
Regarding AAAGGG, the binding signal with ERF was 1.09 fold enrichment (6-mer frequency, TF over GST control); with ETV3L, 1.09 fold enrichment (6-mer frequency, TF over GST control); with ETS2 it was 1.13 fold enrichment (6-mer frequency, TF over GST control); with SPDEF, 1.04 fold enrichment (6-mer frequency, TF over GST control); with ETV7, 1.09 fold enrichment (6-mer frequency, TF over GST control); with ELF5 it was 1.19 fold enrichment (6-mer frequency, TF over GST control). In addition, the binding signal is 1.18 fold enrichment (6-mer frequency, TF over GST control) with ETV3 and 1.1 fold enrichment (6-mer frequency, TF over GST control) with ETV6.
Turning to TGTCCA, the binding signal is 1.09 fold enrichment (6-mer frequency, TF over GST control) with ERF; 1.2 fold enrichment (6-mer frequency, TF over GST control) in the experiment with ETV3L; 1.14 fold enrichment (6-mer frequency, TF over GST control) with ETS2; 1.13 fold enrichment (6-mer frequency, TF over GST control) with SPDEF; 1.18 fold enrichment (6-mer frequency, TF over GST control) with ETV7; 1.05 fold enrichment (6-mer frequency, TF over GST control) with ELF5. Also, the binding signal was 1.13 fold enrichment (6-mer frequency, TF over GST control) in the experiment with ETV3 and 1.12 fold enrichment (6-mer frequency, TF over GST control) with ETV6.
With CGTTCC, the binding signal with ERF is 1.4 fold enrichment (6-mer frequency, TF over GST control); in the experiment with ETV3L, 1.43 fold enrichment (6-mer frequency, TF over GST control); in the experiment with ETS2, 1.48 fold enrichment (6-mer frequency, TF over GST control); with SPDEF it was 1.5 fold enrichment (6-mer frequency, TF over GST control); in the experiment with ETV7, 1.3 fold enrichment (6-mer frequency, TF over GST control); with ELF5, 1.65 fold enrichment (6-mer frequency, TF over GST control). Also, the binding signal is 1.41 fold enrichment (6-mer frequency, TF over GST control) with ETV3 and 1.42 fold enrichment (6-mer frequency, TF over GST control) with ETV6.
For ACCCCA, the binding signal was 1.08 fold enrichment (6-mer frequency, TF over GST control) with ERF; 1.09 fold enrichment (6-mer frequency, TF over GST control) in the experiment with ETV3L; 1.15 fold enrichment (6-mer frequency, TF over GST control) with ETS2; 1.02 fold enrichment (6-mer frequency, TF over GST control) with SPDEF; 1.06 fold enrichment (6-mer frequency, TF over GST control) with ETV7; 1.04 fold enrichment (6-mer frequency, TF over GST control) in the experiment with ELF5. The binding signal is 1.09 fold enrichment (6-mer frequency, TF over GST control) with ETV3 and 1.02 fold enrichment (6-mer frequency, TF over GST control) in the experiment with ETV6.
